Bioassay records as filed in PubChem BioAssay.
Only some compounds are listed: those with a hit (about 18% of all), similar ones and a draw of the others.
KAT2A inh: qHTS Assay for Inhibitors of GCN5L2; Histone acetyltransferase KAT2A (Homo sapiens), Q92830; GCN5L2 HAT assay, ThioGlo1 CoA-SH fluorescence; Potency, µM (doses to about 58.9 µM), without a hit: at the top dose activity change, negative = inhibition, actives largely listed as inhibitors; 390,000 tested, 0.21% active; AID 504327, 2011
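Preincubate 20nM GCN5L2 with compound 15 min, RT → add 50uM ThioGlo1 + 75uM H3(1-25) + 70uM acetyl-CoA → read fluorescence 0 and 20 min. Primary qHTS; fluorescent artifacts likely.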
VDR inh: Inhibitors of the vitamin D receptor (VDR): qHTS. 400,000 tested, 0.93% active. VDR-SRC2-3 peptide fluorescence polarization, 2 h. AID 504847, 2011. Potency, µM, without a hit: max response, negative = inhibition, usual class: inhibitors. Vitamin D3 receptor (Homo sapiens), P11473
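After 23 nl compound addition and a short centrifugation, plates sat for 2 hours at ambient temperature; polarization of fluorescence then indicated loss of VDR binding to peptide SRC2-3.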
TDP1 block: qHTS Assay for Inhibitors of Tyrosyl-DNA Phosphodiesterase (TDP1). Tyrosyl-DNA phosphodiesterase 1 (Homo sapiens), Q9NUW8. recombinant TDP1, AlphaScreen DNA substrate cleavage. Potency, µM (highest dose often 130 µM), without a hit: at the highest dose activity change, negative = inhibition, most hits filed as inhibitors. 350,000 tested, 0.28% active. AID 485290, 2010; also: nearly all actives have a fitted effect of over 40% in size
Target sequence (Q9NUW8 whole entry, looked up): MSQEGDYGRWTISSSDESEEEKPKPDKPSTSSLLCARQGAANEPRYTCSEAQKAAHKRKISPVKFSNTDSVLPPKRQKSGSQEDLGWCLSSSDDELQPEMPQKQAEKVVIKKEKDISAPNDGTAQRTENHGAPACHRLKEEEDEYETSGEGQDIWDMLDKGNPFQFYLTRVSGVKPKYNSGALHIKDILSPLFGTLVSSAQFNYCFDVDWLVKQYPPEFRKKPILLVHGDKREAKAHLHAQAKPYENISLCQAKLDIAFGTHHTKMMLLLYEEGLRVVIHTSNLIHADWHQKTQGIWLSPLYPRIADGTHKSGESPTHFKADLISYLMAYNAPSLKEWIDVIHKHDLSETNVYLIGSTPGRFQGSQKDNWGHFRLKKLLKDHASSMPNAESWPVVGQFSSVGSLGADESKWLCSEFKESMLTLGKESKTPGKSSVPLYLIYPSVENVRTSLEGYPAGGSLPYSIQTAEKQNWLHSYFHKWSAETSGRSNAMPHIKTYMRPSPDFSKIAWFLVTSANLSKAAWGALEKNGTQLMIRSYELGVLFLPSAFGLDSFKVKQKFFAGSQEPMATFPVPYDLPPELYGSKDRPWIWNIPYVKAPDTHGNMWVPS
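Recombinant human Tdp1 (E. coli-expressed, 1 nM final) preincubated with compounds 15 min at room temperature, then 5'-biotin/3'-phosphotyrosine-FITC DNA substrate (15 nM final) added for 5 min. AlphaScreen beads (10 ug/ml final) added 10 min; cleavage lowers signal.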
DT40 TDP1 CPT: qHTS for Inhibitors of human tyrosyl-DNA phosphodiesterase 1 (TDP1): qHTS in cells in presence of CPT | AID 686979, 2013 | 420,000 tested, 12% active | Potency, µM (series often up to 46.2 µM), inactives show top-dose activity change, negative = growth inhibition, usual class: inhibitors | chicken DT40 Tdp1-/-;hTDP1 cells + 20 nM CPT, ATP luminescence, 48 h; also: nearly all actives have a fitted effect of over 55% in size
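Chicken DT40 Tdp1-/- cells stably complemented with human TDP1 were seeded at 400 cells/well in medium containing 20 nM camptothecin, exposed to pin-transferred compounds, and grown at 37 °C for at least 48 hr. Viability was read as ATP luminescence.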
PLK1 PBD inh: qHTS for Inhibitors of PLK1-PDB (polo-like kinase 1 - polo-box domain): Primary Screen. Potency, µM, for the others: max response, negative = inhibition, most hits filed as inhibitors. Serine/threonine-protein kinase PLK1 (Homo sapiens), P53350. Plk1 PBD binding of FITC phosphopeptide, fluorescence polarization. 360,000 tested, 2.8% active; also: series mostly up to about 57 µM; nearly all actives have a fitted effect of over 65% in size
DT40 TDP1 no CPT: qHTS for Inhibitors of human tyrosyl-DNA phosphodiesterase 1 (TDP1): qHTS in cells in absence of CPT | DT40 Tdp1-/- hTDP1 cells, no CPT, ATP luminescence, 48 h | Potency, µM (highest dose often 46.2 µM), for inactives: at the highest dose activity change, negative = growth inhibition, usual class: inhibitors | 420,000 tested, 15% active; also: nearly all actives have a fitted effect of over 55% in size
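Camptothecin absent (DMSO only). Human TDP1-complemented DT40 knockout cells, 400 cells/well, 37 °C for minimum 48 hr; ATP measured via CellTiter-Glo, 30 min dark incubation, luminescence.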
Starred values were filed as active, the others as inactive; [ ] = another dose, or the depositor's remark. Calls follow the shape of the dose curve; as a rule, active = well fitted curve in the direction sought with a large enough effect; inconclusive = small, poorly fitted or top-dose-only effect, or another doubt; inactive = no such curve, though single readings can be large; an effect the other way counts as inactive or inconclusive. % is scaled to controls: 0 for no effect and ±100 for the full control effect; potency is read from the fitted curve at half-maximal effect.

`COc1ccccc1N(C)S(=O)(=O)c1ccc(C)c(C(=O)N2CCCCCC2)c1` gave KAT2A inh 1%, VDR inh -23%, TDP1 block -10%, DT40 TDP1 CPT 7.3µM*, PLK1 PBD inh -5% and DT40 TDP1 no CPT 7.3µM*.
Screening Cc1ccc(NC(=O)N(CCCN2CCOCC2)Cc2cc3cc4c(cc3[nH]c2=O)OCO4)cc1 returned KAT2A inh -19%, VDR inh 2%, TDP1 block 6%, DT40 TDP1 CPT 21µM*, PLK1 PBD inh -11% and DT40 TDP1 no CPT inconclusive.
`C/C(=N/Nc1nc(-c2ccccc2)cc(-c2ccccc2)n1)c1ccc(N)cc1` gave KAT2A inh -7% and TDP1 block -5%.
CCCCOc1ccccc1NC(=O)CC1Sc2ccccc2NC1=O (centres undefined) was read as KAT2A inh 13%, VDR inh -17%, DT40 TDP1 CPT 21µM* and DT40 TDP1 no CPT inconclusive.
Screening CC(C)Oc1ccc(NC(=O)Oc2ccccc2)cc1 returned KAT2A inh 6%, VDR inh -7%, TDP1 block -4%, DT40 TDP1 CPT inconclusive, PLK1 PBD inh inconclusive and DT40 TDP1 no CPT -28%.
Screening COc1ccc2c(CN3CCN(c4ccc(Cl)c(Cl)c4)CC3)cc(=O)oc2c1 returned DT40 TDP1 CPT 21µM*, PLK1 PBD inh -14% and DT40 TDP1 no CPT 13µM*.
`CN1c2ccccc2Sc2cc(N)ccc21` gave KAT2A inh inconclusive, VDR inh -4%, DT40 TDP1 CPT -23%, PLK1 PBD inh -12% and DT40 TDP1 no CPT 16µM*.
For CC1(Oc2cccnc2Cl)CCN(Cc2ccc(OC(F)(F)F)cc2)C1 (centres undefined) the results were DT40 TDP1 CPT 21µM*, PLK1 PBD inh -9% and DT40 TDP1 no CPT 18µM*.
C#CCOCCOCCOCCNc1nc(N2CCN(C(=O)CCCCCCCCCCNC(=O)[C@@H](CCSC)n3cc(CCO)nn3)CC2)nc(N2CCN(C(=O)CCCCCCCCCCNC(=O)[C@H]([C@@H](C)CC)n3cc(CCCCCN)nn3)CC2)n1 was read as KAT2A inh -3%, VDR inh 57%, TDP1 block 13%, DT40 TDP1 CPT inconclusive, PLK1 PBD inh 3% and DT40 TDP1 no CPT 16µM*.
For CNC(=O)c1ccc2cc(OC)c(OC)cc2c1 the results were DT40 TDP1 CPT 41%, PLK1 PBD inh -9% and DT40 TDP1 no CPT -8%.
For Nc1c(NC2CCCCC2)c2ccccc2oc1=O the results were KAT2A inh -3%, VDR inh 0%, TDP1 block -5%, DT40 TDP1 CPT inconclusive, PLK1 PBD inh -12% and DT40 TDP1 no CPT 16µM*.
O=C(CCn1cnc2onc(-c3ccc(F)cc3)c2c1=O)Nc1ccc(F)c(Cl)c1 was read as KAT2A inh 6%, VDR inh 17%, TDP1 block -1%, DT40 TDP1 CPT 13µM* and DT40 TDP1 no CPT 15µM*.
Cc1ccc2nc(N/C(=N/S(=O)(=O)c3cccs3)c3ccccc3Cl)sc2c1 was read as KAT2A inh 1%, VDR inh -5%, TDP1 block 8%, DT40 TDP1 CPT -17%, PLK1 PBD inh inconclusive and DT40 TDP1 no CPT -2%.
`CCOC(=O)c1c(NC(=O)COc2cccc3c2CCN(C)C3=O)sc2c1CCC2` gave KAT2A inh -6%, VDR inh -8%, TDP1 block 1%, DT40 TDP1 CPT 13µM*, PLK1 PBD inh -2% and DT40 TDP1 no CPT 9.2µM*.
